# Screening results from PubChem BioAssay.
# NALP1 yeast inh = NALP1 inhibition. actives 0.61% (n = 280,000). inhibition, % at 10 µM. S. cerevisiae NALP1/ASC/caspase-1 growth, X-gal OD620, 72 h. AID 2071; in the data active means inhibition mostly above about 24%, no sharp cut-off; inactive means mostly below about 32%
# tim23-1 inh = growth inhibitors of tim23-1 mutant yeast | actives 1.3% (n = 330,000) | inhibition, % at 20 µM | S. cerevisiae tim23-1 growth, BacTiter-Glo luminescence, 24 h;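 active means growth inhibition of the mutant yeast at or above 50%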;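 further: temperature-sensitive mutant grown at 25 °C; plate controls were DMSO-treated mutant yeast for no effect and medium wells lacking yeast for full effect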
# TIM10 inh = inhibits growth of TIM10 yeast strain; S. cerevisiae TIM10 strain growth, BacTiter-Glo luminescence, 24 h; inhibition, % at 10 µM; actives 1.4% (n = 330,000);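 active means inhibition of 40% or more at the single tested concentration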;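 further: wild-type TIM10 isogenic control strain grown at permissive 25 °C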
# tim10-1 inh = growth inhibitors of tim10-1 mutant yeast | S. cerevisiae tim10-1 ts strain growth, BacTiter-Glo, 24 h | inhibition, % at 20 µM | actives 2.2% (n = 330,000) | AID 463190;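 active means inhibition of at least 40%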;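 further: mutant grown at 25 °C; 0% = DMSO wells with yeast and 100% = wells holding no yeast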
# NALP3 yeast inh = inhibitors of NALP3 inflammasome in yeast | Yeast reconstituted NLRP3/ASC/caspase-1, beta-gal luminescence, 24 h | inhibition, % at 10 µM | actives 0.39% (n = 330,000);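 active means inhibition of 50% or more; inactive means inhibition below 50%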;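 further: plate controls were induced DMSO wells for no effect and uninduced yeast grown without galactose for full effect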
# SKKanGAS inh = inhibitors of SKKanGAS S. pyogenes growth in kanamycin (SK-promoter or general growth effect). BacTiter-Glo, 6 h. inhibition, % at 7.5 µM. actives 1.3% (n = 300,000). AID 1662;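 active means mean replicate score, as percent of positive control median, at least 50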;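 further: strain carries kanamycin resistance gene driven by streptokinase promoter and grows in 40 µg/ml kanamycin; loss of luminescence reflects streptokinase promoter inhibition or plain growth inhibition; 0% = median of DMSO wells and 100% = positive control at its reference dose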
# * = called active by the depositor; x = not tested or not shown. Only some compounds are listed: those with a hit (about 4.9% of all), similar ones and a draw of the others.
SMILES,NALP1 yeast inh,tim23-1 inh,TIM10 inh,tim10-1 inh,NALP3 yeast inh,SKKanGAS inh
Cc1c(C)c2ccc(OCC(=O)N3C[C@H]4C[C@@H](C3)c3cccc(=O)n3C4)cc2oc1=O,40.3*,-1.3,-9.9,-9.5,10.6,2.5
COc1cccc(NP(=O)(Oc2ccc(Cl)cc2)Oc2ccc(Cl)cc2)c1,13.4,16.0,22.6,12.3,-3.7,56.1*
Oc1c(Br)cc(Br)cc1Oc1ccc(Br)cc1Br,30.0,x,x,x,x,106.9*
CCOC(=O)c1c(NC(=O)c2c(N)n(CCCOC)c3nc4ccccc4nc23)sc2c1CCCC2,25.7,10.7,11.7,10.3,27.2,55.8*
CC1(C)CN=C(NCc2ccccc2)S1,x,x,x,x,x,-4.0
COc1cccc(Oc2coc3cc(OC(=O)N(C)C)ccc3c2=O)c1,6.5,11.2,3.6,16.6,25.6,-1.4
CNC(=O)Oc1ccc2ncccc2c1,51.5*,-12.4,-12.6,-10.0,6.9,1.7
CCn1nc(-c2cccs2)nc2c(=O)n(C)c(=O)nc1-2,33.1*,x,x,x,x,x
COC(=O)C(O)(c1ccc(N(C)C(=O)OC(C)C)cc1)C(F)(F)F (configuration not stated),16.1,19.5,6.2,18.1,1.2,-6.1
Clc1ccc(COC(Cn2ccnc2)c2ccc(Cl)cc2Cl)c(Cl)c1 (configuration not stated),23.2,36.1,-66.4,-6.6,23.8,108.3*
O=C(O)C1CN2CCC1CC2 (configuration not stated),30.9,0.5,5.0,4.1,-7.0,6.5
CCCCOc1ccc(CCN)cc1Cl,47.5*,1.8,3.2,4.2,41.0,5.1
Fc1ccc(CCNCc2cccc(Cl)c2)cc1,40.6*,7.9,9.7,4.6,14.2,0.3
COc1ccc(-n2c(/C=C/c3ccc(O)cc3)nc3ccccc3c2=O)cc1,-8.4,29.8,27.8,31.6,13.6,18.0
Cc1nn(Cc2ccccc2)c(C)c1C=C1C(=O)NC(=O)NC1=O,25.9,1.7,6.0,5.9,2.6,1.4
CCCCCn1c(=O)c(C(=O)Nc2ncccc2C)c(O)c2ccccc21,2.0,-4.5,-15.3,-20.9,24.5,101.2*
CCOCCCn1c(N)c(C(=O)Nc2sc3c(c2C(=O)OC)CCCC3)c2nc3ccccc3nc21,10.8,6.4,17.3,3.8,12.1,19.8
CSc1ccc(C(=O)C2CCCN(CCCn3cccn3)C2)cc1 (configuration not stated),1.9,-17.4,-9.6,-18.7,8.0,-2.8
CN(C)P(=O)(C(Cl)=C(N1CCCCC1)N1CCCCC1)N(C)C,5.3,7.1,13.7,14.3,3.4,-5.2
CC1=C(C(=O)N2CCC3(CC2)OCCO3)C2(CCC(C)CC2)OC1=O (configuration not stated),8.0,4.5,-8.1,11.7,0.8,2.7
CNC(=O)N(C)c1ccc(C(O)(C(=O)OC)C(F)(F)F)cc1 (configuration not stated),42.3*,0.4,4.3,-2.4,0.9,18.2
COc1ccc(-n2c(/C=C/c3ccc(O)c(OC)c3)nc3ccccc3c2=O)cc1,17.5,42.8,0.8,4.6,23.6,91.2*
O=C1NC(=O)N(CCC2=CCCCC2)C(=O)/C1=C\c1cccs1,23.3,23.4,6.0,17.5,14.3,3.8
COc1ccc2c(c1)CC1(CN2C)C(=O)NC(=O)N(CCc2ccccc2)C1=O (configuration not stated),-0.7,21.7,-11.4,2.7,23.6,2.5
Brc1ccc2c(c1)C(OC1CN3CCC1CC3)c1ccccc1CS2 (configuration not stated),57.3*,24.4,38.1,31.6,7.3,0.5
SMILES,NALP1 yeast inh,tim23-1 inh,TIM10 inh,tim10-1 inh,NALP3 yeast inh,SKKanGAS inh
CC1(C)CN=C(Nc2nc3ccccc3s2)S1,-0.1,23.6,-27.9,10.1,27.1,61.1*
CC1=C(C(=O)O)N2C(=O)C(NC(=O)Cc3ccccc3)C2SC1 (configuration not stated),x,10.1,10.2,-7.3,-10.6,94.5*
ClC1C(Cl)C(Cl)C(Cl)C(Cl)C1Cl (configuration not stated),x,-7.1,4.3,1.1,4.2,x
Cc1ccccc1OCCCn1cc(C(=O)C(=O)N2CCOCC2)c2ccccc21,14.0,12.8,37.1,21.1,2.3,0.5
C[C@H]1CC[C@@]2(C)[C@@H](CC[C@@H]3[C@@H]2CC[C@]2(C)[C@@H](O)CC[C@@H]32)C1,x,21.4,-3.3,-8.1,44.1,86.7*
CN(C)[C@@H]1C(=O)C(C(N)=O)=C(O)[C@@]2(O)C(=O)C3=C(O)c4c(O)cccc4[C@@](C)(O)C3C[C@@H]12 (some centres not stated),x,-0.5,-1.6,2.8,13.6,109.5*
CC1CC(OC(=O)c2ccccc2)(c2ccccc2)C(C)CN1C (configuration not stated),33.3*,13.2,5.6,4.9,13.9,-7.5
CCCC1(CCC)C(=O)NC(=Nc2ccccc2)NC1=O,3.0,18.1,-8.9,17.3,14.5,-1.3
CN(C)[C@@H]1C(=O)C(C(N)=O)=C(O)[C@@]2(O)C(=O)C3=C(O)c4c(O)ccc(Cl)c4[C@@](C)(O)[C@H]3C[C@@H]12,7.6,x,x,x,x,108.8*
Cc1sc2ncnc(N3CCC(C(=O)Nc4ccc(C#N)c(Cl)c4)CC3)c2c1C,x,4.0,9.5,-0.6,19.2,57.2*
CCCN1CC(C)C(OC(C)=O)(c2ccccc2)CC1C (configuration not stated),9.8,-70.5,0.2,-7.1,1.3,-1.7
O=C(COC(=O)Cc1ccccc1)NC(=O)NC1CCCCC1,x,6.5,-0.2,8.3,-4.4,-7.4
c1ccc2c(c1)CSc1ccccc1C2C1=NCCN1 (configuration not stated),7.0,9.7,0.6,-0.8,3.8,-7.1
Cn1ncc(Cl)c1C(=O)N1CCC2(CC1)OCCO2,6.0,-0.4,1.4,0.6,11.7,50.8*
Cn1ccc(NC(=O)CCl)n1,-2.6,2.9,-4.8,9.2,-5.3,-0.2
O=C(COC(=O)Cc1ccccc1)NC12CC3CC(CC(C3)C1)C2,24.2*,39.1,18.2,30.7,-6.1,1.4
Cc1ccc2nc(C)n(-c3ccc(F)cc3)c(=O)c2c1,12.8,20.6,-5.6,11.3,2.2,-15.4
COC12C(COC(N)=O)C3=C(C(=O)C(C)=C(N)C3=O)N1CC1C2N1C (configuration not stated),x,5.7,-6.0,-5.5,3.8,110.8*
Cc1ccc(NC(=O)c2cc(-c3ccccc3)n(CCCN3CCOCC3)c2C)cc1,37.3*,20.9,19.5,16.8,10.6,-8.2
CN(C)[C@@H]1C(=O)C(C(N)=O)=C(O)[C@@]2(O)C(=O)C3=C(O)c4c(O)cccc4[C@@](C)(O)[C@H]3[C@H](O)[C@@H]12,53.3,-8.1,1.0,-3.3,13.5,-2.1
COc1ccc(C2C(C(=O)N3CCC4(CC3)OCCO4)CC(=O)N2c2ccc(OC)cc2)cc1 (configuration not stated),23.7,1.7,22.0,5.9,-1.8,x
